CYP2C9 activ: activators of human CYP2C9; AID 1024; 96,000 compounds, 1.4% hits; recombinant CYP2C9, luciferin-H conversion, luminescence; hits give high values; factor 1 = untreated enzyme, 0 = blocked; activation factor at 5 µM;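 active means activation factor of 2 or more for CYP2C9 at a 5 µM dose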;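 further: 0 = sulfaphenazole-blocked wells and 1 = vehicle-only wells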
Target sequence (P11712 whole entry, looked up): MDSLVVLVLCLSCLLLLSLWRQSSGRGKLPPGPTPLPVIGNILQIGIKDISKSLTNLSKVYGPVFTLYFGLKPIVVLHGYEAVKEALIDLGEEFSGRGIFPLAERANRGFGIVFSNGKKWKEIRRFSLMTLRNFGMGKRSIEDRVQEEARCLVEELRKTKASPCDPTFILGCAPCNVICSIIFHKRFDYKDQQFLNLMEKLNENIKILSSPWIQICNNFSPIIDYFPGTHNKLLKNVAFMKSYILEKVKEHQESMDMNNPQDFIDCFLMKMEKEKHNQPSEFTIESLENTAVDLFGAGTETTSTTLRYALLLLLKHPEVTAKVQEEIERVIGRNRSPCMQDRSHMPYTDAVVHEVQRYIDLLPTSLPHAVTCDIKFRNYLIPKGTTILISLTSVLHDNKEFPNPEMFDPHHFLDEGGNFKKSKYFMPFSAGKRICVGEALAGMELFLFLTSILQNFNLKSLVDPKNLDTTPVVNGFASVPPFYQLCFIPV
Cav32 inh: inhibitors of human Cav3.2 T-type calcium channel. O95180. Cav3.2-expressing cells, Fluo-4 calcium fluorescence FDSS; hits give low values. B-score at 10 µM. 100,000 compounds, 4% hits. AID 449739;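 active means single-dose well whose peak fluorescence ratio is a statistical outlier from its plate by either plate-standardised score or position-corrected B-score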
CYP2C9 inhib: inhibitors of human CYP2C9; P11712; CYP2C9 Supersomes, luciferin-H conversion, luminescence; inhibition, % at 5 µM; 96,000 compounds, 20% hits; AID 777;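 active means blocking of liver enzyme CYP2C9 beyond about 50% at 5 µM, limit read from the data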
CYP2C19 activ: activators of human cytochrome P450 2C19; P33261; recombinant CYP2C19, luciferin-H EGE luminescence; hits give high values; 0 = fully inhibited enzyme, 1 = untreated enzyme; activation factor at 5 µM; 96,000 tested, under 10 active; AID 1025;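 active means activation factor of at least 2 at 5 µM in the primary screen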;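 further: 0 = wells with 2.5 mM tranylcypromine and 1 = vehicle-only wells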
CYP2C19 inhib: blocks human cytochrome P450 2C19; P33261; AID 778; inhibition, % at 5 µM; 96,000 compounds, 21% hits; CYP2C19 Supersomes, luciferin-H EGE luminescence, 30 min;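 active means CYP2C19 inhibition above a set limit at 5 µM in the primary screen, cut at about 50% in these data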;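 further: plate controls were negative control wells for no effect and 2.5 mM tranylcypromine positive control for full effect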
* marks the source's active call; other numbers are inactive results; . = not tested or not shown. Sampled rows, rich in hits. Any-hit rate of the full collection: about 27%.

SMILES	CYP2C9 activ	Cav32 inh	CYP2C9 inhib	CYP2C19 activ	CYP2C19 inhib
CC1CC(C)CN(C(=O)Cn2c(=O)n(CCCCC(=O)NCc3ccco3)c(=O)c3ccccc32)C1 (stereo not drawn)	0.2	1.8	79*	0.7	29
COCCCN1C(=O)c2[nH]nc(-c3ccccc3O)c2C1c1cccc(Cl)c1 (stereo not drawn)	0.6	-6.4*	35	0.6	40
Cc1ccc(Cl)cc1NC(=O)COC(=O)C1CCCC1	0.7	-0.86	30	0	96*
O=C1OC(c2ccc(Cl)cc2)/C(=C(/O)c2ccccc2)C1=O (stereo not drawn)	0.5	-2.2	53*	1.1	-7
O=C(CSc1nc(C2CC2)nc2ccccc12)NCc1ccc2c(c1)OCO2	0.1	.	88*	0.5	47
Cc1ccc(-c2cc(C(=O)N3CCCc4ccccc43)c3ccccc3n2)cc1	0.1	-2	93*	0.3	71*
O=C(Oc1ccc(Cl)c2cccnc12)N1CCCCCC1	.	-0.27	.	.	.
Cc1cc(C)c(S(=O)(=O)/N=C2\C=CC(=O)C(Cl)=C2)c(C)c1	0.8	-1.1	16	0.5	51*
Cc1snc(S(=O)(=O)/C(C#N)=N/Nc2ccc(C(F)(F)F)cc2)c1C#N	0.1	-6.4*	94*	0.8	17
O=C(CN1CCN(c2ccccn2)CC1)Nc1ccc(Cl)c(C(F)(F)F)c1	0.9	-0.27	5	1	4
Nc1ncc(Br)cc1S(=O)(=O)NCCC(=O)N1CCN(c2ncccn2)CC1	0.6	0.23	41	0.4	60*
COc1cccc(NC(=O)CSc2nccn2-c2cccc(OC)c2)c1	0.7	.	26	0.4	61*
O=C(O)CSC1CC(=O)N(c2ccc(Cl)c(Cl)c2)C1=O (stereo not drawn)	0.7	0.12	33	0.4	64*
O=C(NCCc1ccncc1)Nc1ccccc1Cl	0.2	-2.8	82*	0.1	89*
COc1ccc(OC)c2[nH]c(=O)c(CCNC(=O)c3ccc(S(=O)(=O)N(C)C)cc3)cc12	0.7	.	33	1	3
Cc1ccc(-c2nnn(CC(=O)N3c4ccccc4CCc4ccccc43)n2)cc1	.	-0.9	.	.	.
O=C1c2ccccc2C(=O)C1c1ccnc2ccccc12	.	-1	.	.	.
CCOC(=O)c1sc(NC(=O)CN2C(=O)c3cccc4cccc(c34)C2=O)nc1C	0.8	-0.28	25	0.9	9
Cc1ccc(-n2c(-c3ccccc3)cc(=O)nc2C)cc1	1.1	0.53	-8	.	.
CCN(c1cccc(C)c1)S(=O)(=O)c1c(C)[nH]c(=O)[nH]c1=O	1.3	0.66	-29	1	-4
CCOC(=O)C(=CNc1cc(C)nn1-c1ccccc1)C(=O)OCC	0.4	-0.63	63*	0.9	14
c1cncc(C(c2nnnn2C2CCCC2)N2CCCC2)c1 (stereo not drawn)	0.9	0.64	7	1	-5
COc1cc(OC)cc(C(=O)NCC(=O)N2CCCCC2)c1	1.2	0.16	-24	1	1
O=C1CCC(C(=O)O)(c2ccccc2)C1 (stereo not drawn)	1	0.94	-4	1.2	-16
COc1ccc2[nH]c(=O)c(C(c3nnnn3C3CCCC3)N(C)C3CCCCC3)cc2c1 (stereo not drawn)	1.1	-2.8	-7	1	1
SMILES	CYP2C9 activ	Cav32 inh	CYP2C9 inhib	CYP2C19 activ	CYP2C19 inhib
CC(=O)NCCn1c(SCC(=O)NCc2ccco2)nc2ccccc2c1=O	1.2	-0.51	-15	0.2	85*
CCOC(=O)CSc1ncc(-c2ccccc2)cn1	0.8	1.6	20	0.8	24
O=C(NCc1cccs1)c1nc2c(nnn2Cc2ccc(F)cc2)c(=O)[nH]1	.	-1.9	.	.	.
Cc1ccc(C(C(=O)NCc2ccco2)N(C(=O)CNC(=O)c2cccs2)c2ccc(C)cc2C)cc1 (stereo not drawn)	0.8	-0.14	15	0.9	13
O=C(NC1CCCCC1)c1ccc(CNc2ccccc2)o1	0.4	0.038	58*	0.4	62*
CCOc1cc(S(=O)(=O)N2CCCC2)ccc1Cl	1.4	-1.1	-43	0.5	51*
CCC(C)(C)NC(=O)C(c1ccc(C)cc1)N(Cc1ccco1)C(=O)CCC(=O)Nc1nccs1 (stereo not drawn)	0.9	-4.8*	8	1.1	-6

Screening results deposited in PubChem by several laboratories.
